TIM10 inh – growth inhibitors of isogenic TIM10 control yeast, primary screen, counter-screen for tim10-1 yeast inhibitor project, luminescence, uHTS. S. cerevisiae TIM10 strain growth, BacTiter-Glo luminescence, 24 h. inhibition, % at 10 µM. 330,000 compounds, 1.4% hits;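 active = inhibition of 40% or more at the single tested concentration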;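 note: wild-type TIM10 isogenic control strain grown at permissive 25 °C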
tim10-1 inh – growth inhibitors of tim10-1 mutant yeast, primary screen, luminescence, uHTS. inhibition, % at 20 µM. 330,000 compounds, 2.2% hits. S. cerevisiae tim10-1 ts strain growth, BacTiter-Glo, 24 h. AID 463190, 2010;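 active = inhibition of at least 40%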;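 note: mutant grown at 25 °C; 0% = DMSO wells with yeast and 100% = wells holding no yeast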
Mdm2 MdmX PPI – inhibitors of human Mdm2-MdmX association, primary screen, cell-based, luminescence, split luciferase, SaOS-2, uHTS | 330,000 compounds, 3% hits | SaOS-2 split-luciferase Mdm2/MdmX complementation | inhibition, % at 8 µM | AID 485346, 2010 | Protein Mdm4 (Homo sapiens) + E3 ubiquitin-protein ligase Mdm2 (Homo sapiens), …;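 active = inhibition of at least 50% at 8 µM in the primary screen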
Target sequence (O15151 whole entry, looked up): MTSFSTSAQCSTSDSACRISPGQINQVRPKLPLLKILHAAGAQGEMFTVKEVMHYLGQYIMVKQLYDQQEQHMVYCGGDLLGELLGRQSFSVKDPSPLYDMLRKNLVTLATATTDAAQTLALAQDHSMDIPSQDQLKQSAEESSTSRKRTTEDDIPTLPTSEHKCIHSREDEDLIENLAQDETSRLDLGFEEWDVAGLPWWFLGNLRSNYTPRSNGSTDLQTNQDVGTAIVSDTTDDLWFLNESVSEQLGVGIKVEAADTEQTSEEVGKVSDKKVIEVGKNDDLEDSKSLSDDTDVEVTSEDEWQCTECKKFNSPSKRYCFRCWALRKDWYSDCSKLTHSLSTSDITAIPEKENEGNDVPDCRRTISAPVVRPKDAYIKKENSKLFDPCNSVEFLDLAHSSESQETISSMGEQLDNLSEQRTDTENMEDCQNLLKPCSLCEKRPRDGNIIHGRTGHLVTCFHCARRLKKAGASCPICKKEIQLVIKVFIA
Target sequence (Q00987 whole entry, looked up): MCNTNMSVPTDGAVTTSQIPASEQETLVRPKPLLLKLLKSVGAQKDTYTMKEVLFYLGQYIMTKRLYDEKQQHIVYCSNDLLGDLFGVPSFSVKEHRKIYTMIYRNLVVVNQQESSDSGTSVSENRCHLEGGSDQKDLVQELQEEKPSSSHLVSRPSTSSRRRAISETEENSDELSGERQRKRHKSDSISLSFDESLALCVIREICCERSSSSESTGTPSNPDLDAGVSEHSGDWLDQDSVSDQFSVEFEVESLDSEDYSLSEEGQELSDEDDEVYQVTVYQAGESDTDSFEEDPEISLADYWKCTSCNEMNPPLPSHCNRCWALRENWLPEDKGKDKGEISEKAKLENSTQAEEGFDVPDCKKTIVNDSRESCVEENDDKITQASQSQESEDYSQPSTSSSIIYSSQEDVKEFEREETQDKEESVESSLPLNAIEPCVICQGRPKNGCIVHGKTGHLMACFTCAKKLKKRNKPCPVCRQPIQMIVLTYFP
tim23-1 inh – growth inhibitors of tim23-1 mutant yeast, primary screen, luminescence, uHTS; S. cerevisiae tim23-1 growth, BacTiter-Glo luminescence, 24 h; inhibition, % at 20 µM; 330,000 compounds, 1.3% hits; AID 463212, 2010;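 active = growth inhibition of the mutant yeast at or above 50%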;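 note: temperature-sensitive mutant grown at 25 °C; plate controls were DMSO-treated mutant yeast for no effect and medium wells lacking yeast for full effect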
MPTP block – mitochondrial permeability transition pore inhibitors, primary screen, biochemical, isolated mouse mitochondria, absorbance; Ca2+ swelling absorbance, 30 min; inhibition, % at 10 µM; 360,000 compounds, 1.4% hits;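 active = inhibition of 50% or more, scaled per plate between neutral and stimulator controls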;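 note: 0% = DMSO wells given calcium and 100% = 1 mM EGTA wells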
tim10-1 confirm – growth inhibitors of tim10-1 mutant yeast, confirmation, single concentration, luminescence, S. cerevisiae; shares compounds with tim10-1 inh; S. cerevisiae tim10-1 ts strain growth, BacTiter-Glo, 24 h; inhibition, % at 20 µM; 7,400 compounds, 56% hits; AID 463213, 2010;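 active = inhibition of yeast growth at or above a set limit in either of two repeat tests at 20 µM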;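 note: tim10-1 mutant grown at permissive 25 °C to find synthetic lethal compounds; 0% = DMSO yeast wells and 100% = medium wells without yeast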
TIM10 conf – growth inhibitors of wild-type TIM10 yeast, confirmation, counter-screen for tim10-1 synthetic lethality project, single concentration, luminescence, S. cerevisiae; inhibition, % at 10 µM; S. cerevisiae tim10 strain growth, BacTiter-Glo luminescence, 24 h; 4,600 compounds, 63% hits; shares compounds with TIM10 inh; AID 463215, 2010;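 active = inhibition of yeast growth at or above a set limit in either of two replicates at 10 µM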;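 note: this counterscreen used the strain with wild-type TIM10; 0% = yeast with DMSO and 100% = medium wells lacking yeast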
tim23-1 confirm – tim23-1 mutant yeast growth inhibitors, confirmation, luminescence, single concentration; shares compounds with tim23-1 inh; S. cerevisiae tim23-1 growth, BacTiter-Glo luminescence, 24 h; inhibition, % at 20 µM; 4,400 compounds, 83% hits; AID 463218, 2010;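 active = inhibition above about 39% in either of two replicate wells at 20 µM, limit read from the data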;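 note: temperature-sensitive tim23-1 mutant grown at 25 °C; 0% = DMSO wells with yeast and 100% = medium wells without yeast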
Mdm2 MdmX conf – Mdm2-MdmX complex disruptors, retested hits, confirmation, luminescence, single concentration; shares compounds with Mdm2 MdmX PPI; 10,000 compounds, 55% hits; AID 489028, 2010; inhibition, % at 8 µM; Mdm2-MdmX binding, luminescent assay; in the data active = inhibition above about 40%
FLuc counter – full-length luciferase signal inhibition, confirmation, counter-screen for Mdm2/MdmX interaction inhibitor project, cell-based, single concentration, SaOS-2; shares compounds with Mdm2 MdmX PPI; SaOS-2 full-length luciferase counterscreen, luminescence; inhibition, % at 8 µM; 6,200 compounds, 77% hits;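 active = mean inhibition at 8 µM reaching about 37%, which flags the compound as non-specific, limit read from the data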;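 note: p53-null SaOS-2 cells with luciferase driven by a doxycycline-inducible promoter; compound on cells about two nights before reading with doxycycline added after day one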
Rh123 counter – fluorescence retest of MPTP screen hits in isolated mitochondria, single concentration; shares compounds with MPTP block; membrane potential, Rhodamine 123 fluorescence; inhibition, % at 10 µM; 5,000 compounds, 78% hits; AID 624504, 2012; in the data active = inhibition above about 22%;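 note: 0% = DMSO vehicle and 100% = positive control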
MPTP abs DR – mitochondrial permeability transition pore inhibitors, dose response, biochemical, absorbance, uHTS hits; IC50, µM; 780 compounds, 58% hits; shares compounds with MPTP block; isolated mitochondria swelling; in the data active = IC50 below about 20 µM
MPTP cs DR – fluorescent counter-screen in isolated mitochondria, dose response, counter-screen for MPTP inhibitor project, biochemical, fluorescence, uHTS hits; shares compounds with MPTP block; isolated mitochondria counterscreen, fluorescence read-out; IC50, µM; 780 compounds, 49% hits; AID 651564, 2012; in the data active = IC50 below about 80 µM
Numbers without * were called inactive; · = no result given; ! = not confirmed by another sample. Most compounds without a hit are left out; they make up all but 6.3% or so of the library.

SMILES | TIM10 inh | tim10-1 inh | Mdm2 MdmX PPI | tim23-1 inh | MPTP block | tim10-1 confirm | Rh123 counter | others
Cc1ccc(Sc2ccc(NC(=O)CCl)cc2)cc1C | 40.2* | 49.5* | 81.3* | 66.2* | 51.8* | 52.0* | 20.7* | TIM10 conf=38.9*;tim23-1 confirm=75.5*;Mdm2 MdmX conf=27.7
COc1ccc(/C=N/Nc2cc(N3CCCC3)nc(N3CCCC3)n2)cc1 | 26.9 | 44.9* | 77.1* | 67.5* | 77.2* | 18.1 | 81.8* | tim23-1 confirm=44.1*;Mdm2 MdmX conf=20.4
CCCCNC(=O)C1(C)CCN1Cc1cccc2c(OC)cc(C(=O)OCC)cc12 (stereo unspecified) | · | · | · | · | 1.0 | · | ·
C(=C\c1nc(N2CCCCCC2)c2ccccc2n1)/c1ccccc1 | 43.8* | 45.7* | -12.9 | 50.3* | 65.0* | 31.0* | 93.3* | TIM10 conf=19.4;tim23-1 confirm=37.8
CN1CCN(CCCN2c3ccccc3Sc3ccc(C(F)(F)F)cc32)CC1 | 26.7 | 42.0* | 41.3 | 17.1 | 90.8*! | 26.4 | -19.6 | MPTP abs DR=4.21*;MPTP cs DR=>80
CCn1c(=O)cc(SCC(=O)N2CCOCC2)c2ccccc21 | -6.2 | 4.1 | 39.1 | 6.8 | -1.0 | · | ·
CC(=O)N1CCN(c2nnc(-c3ccccc3)c3ccccc23)CC1 | -30.3 | -46.1 | 17.8 | -58.1 | 2.3 | · | ·
O=c1cc(C(F)(F)F)nc(SCc2cccc3ccccc23)[nH]1 | -2.7 | 40.0* | 4.7 | 24.3 | 78.1* | 3.5 | 85.0*
COc1ccc(C2=Nc3ccccc3N(C(=O)c3cccnc3)C2C(=O)NC(C)(C)C)cc1 (stereo unspecified) | · | · | · | · | 2.2 | · | ·
O=C(NNC1=C(C(=O)C(F)(F)F)CCC1)c1ccc(Cl)cc1 | 41.1* | 53.3* | 51.9* | 49.6 | 91.9* | -16.5 | 76.9* | TIM10 conf=39.5*;Mdm2 MdmX conf=55.0*;FLuc counter=75.5*
Cc1[nH]n(-c2ccccc2)c(=O)c1C(C[N+](=O)[O-])c1ccc(Br)cc1 (stereo unspecified) | 49.5* | 60.1* | -9.0 | 89.1* | 73.2* | 57.2* | 36.7* | TIM10 conf=68.8*;tim23-1 confirm=84.3*
O=C(COc1ccc(Cl)cc1Cl)N/N=C/CCc1ccccc1 | 13.0 | 16.4 | 40.3 | 13.7 | 1.7 | · | ·
Cc1cc(Cl)ccc1Oc1ccccc1C(=O)CC#N | 13.5 | 51.8* | 11.4 | 46.4 | 66.2* | 38.5* | 74.7*
COc1cc(CNC(=O)c2cc(-c3ccc(OC)cc3C)n[nH]2)cc(OC)c1 | · | · | · | · | -0.6 | · | ·
CCc1nc2ccc(C(=O)N(C)CCCN(C)C)cn2c1N(C)Cc1cc2ccccc2s1 | · | · | · | · | -0.5 | · | ·
O=C(CC[C@H]1O[C@@H](n2ccc(=O)[nH]c2=O)[C@H](O)[C@@H]1O)N1CCN(Cc2cccc3ccccc23)CC1 | · | · | · | · | -0.3 | · | ·
O=C(Nc1cccc(C(F)(F)F)c1)c1cccnc1NCCc1ccccc1 | 43.3* | 44.3* | 16.5 | 39.6 | 80.1* | 29.7* | 70.5* | TIM10 conf=-5.2
Cc1[nH]n(-c2ccccc2)c(=O)c1C(c1cccc([N+](=O)[O-])c1O)c1c(C)[nH]n(-c2ccccc2)c1=O | 6.9 | 42.4* | -19.7 | 32.5 | 103.0* | 22.8 | 64.9*
CCOC(=O)c1ccc(NC(=S)NCCc2ccccc2F)cc1 | 34.4 | 40.2* | 5.9 | 26.8 | 78.0* | 16.6 | 88.7*
COC(=O)c1c(Cc2ccccc2Cl)c[nH]c1C | 9.8 | 41.0* | 36.0 | 28.4 | 54.7* | 15.8 | 24.2*
CCCn1nc([N+](=O)[O-])c(C(C#N)c2nc3ccccc3o2)c(Cl)c1=O (stereo unspecified) | 30.0 | 47.8* | -16.6 | 42.2 | 100.9* | 36.2* | 49.6*
CC1(C(=O)NS(=O)(=O)c2ccc(Cl)cc2)CCN1C(=O)Cc1ccc(Cl)cc1Cl (stereo unspecified) | · | · | · | · | 1.0 | · | ·
O=C(NCCSCc1ccco1)Nc1cc(Cl)cc(Cl)c1 | 33.8 | 46.1* | 6.4 | 53.6* | 86.5* | 35.0* | 90.2* | tim23-1 confirm=55.5*
CN(C)c1ccc(/C=C/C=C2/SC(=S)N(c3ccccc3)C2=O)cc1 | 35.8 | 43.6* | 30.5 | 45.6 | 57.9* | 29.4* | -23.5
Cc1nc2ccccc2n1C(c1cccnc1)c1nc2ccccc2[nH]1 (stereo unspecified) | · | · | · | · | -0.8 | · | ·
CN1CCN(C2=Cc3cc(Cl)ccc3Sc3cc(F)ccc32)CC1 | -15.2 | 56.8* | 51.4* | 78.1* | 90.6* | 39.6* | -12.6 | tim23-1 confirm=66.6*;Mdm2 MdmX conf=16.9
CC(C)N(C(=S)Nc1cccc(C(F)(F)F)c1)C(C)c1ccccn1 (stereo unspecified) | 2.8 | 42.8* | 14.6 | 39.6 | 92.4* | 26.0 | 83.3*
O=C(NC(c1cccnc1)C(F)(F)F)c1cc(COc2ccc3c(c2)CCCC3)on1 (stereo unspecified) | 4.8 | 41.8* | -15.3 | 36.5 | 100.4* | 13.9 | 85.9*
Nc1ccn([C@@H]2O[C@H](CN=C3NS(=O)(=O)c4ccccc43)[C@@H](O)[C@H]2O)c(=O)n1 | · | · | · | · | -0.1 | · | ·
O=C(Nc1cccc(S(=O)(=O)N2CCCCC2)c1)Nc1ccc(Cl)cc1Cl | 45.6* | 44.3* | 88.5* | 44.0 | 84.9* | 22.6 | 72.8* | TIM10 conf=39.0*;Mdm2 MdmX conf=39.5

High-throughput results as filed in PubChem BioAssay.
